# Values without a mark were called inactive.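 The calls were made as follows: active = NADPH fluorescence slope more negative than the mean of all samples by about 3 SD, 99.7% confidence; inactive = the rest.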
# Molecular target: Voltage-gated potassium channel subunit beta-2 (Rattus norvegicus) (UniProt P62483)
# Assay: enhancers of rat Kvbeta2 NADPH turnover – biochemical, NADPH fluorescence, primary screen (AID 623);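 also: fluorescence intensity change per second fitted from 20 to 320 s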
# Conditions: Recombinant KvBeta, NADPH fluorescence decrease slope, 10 min; at 10 µM; stronger effect = lower value
# Sequence of Voltage-gated potassium channel subunit beta-2 (Rattus norvegicus) (P62483 whole entry, looked up): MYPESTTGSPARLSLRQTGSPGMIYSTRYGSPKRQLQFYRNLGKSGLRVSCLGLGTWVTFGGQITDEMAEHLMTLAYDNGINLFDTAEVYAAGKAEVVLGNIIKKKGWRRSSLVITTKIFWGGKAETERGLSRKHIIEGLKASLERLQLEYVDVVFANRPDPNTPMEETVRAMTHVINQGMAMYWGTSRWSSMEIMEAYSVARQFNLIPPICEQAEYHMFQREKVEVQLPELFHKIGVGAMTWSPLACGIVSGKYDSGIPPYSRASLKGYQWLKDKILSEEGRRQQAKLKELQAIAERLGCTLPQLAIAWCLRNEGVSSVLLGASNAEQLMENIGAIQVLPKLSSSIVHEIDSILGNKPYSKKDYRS
row,SMILES,NADPH fluorescence slope
1,Cc1cc(C)n(C(=O)C23CC4CC(CC(C4)C2)C3)n1,-2.3e-05
2,Nc1nc2n(n1)C(c1cccc(Cl)c1)CC(c1ccc(F)cc1)N2 (stereo not given),-3.8e-05
3,O=C(Nc1ccc(N2CCCC2)cc1)c1ccc(Br)o1,-6.5e-05
4,CCOC(=O)c1cccc(NC(=O)C2CCN(S(=O)(=O)c3cccs3)CC2)c1,-3.5e-05
5,CC(=O)C1=C(C)OC(N)=C(C#N)C1c1ccncc1 (stereo not given),-5.3e-05
6,O=C(CN1CCN(C2CCCCC2)CC1)Nc1ccccc1-c1ccccc1,-3.4e-05
7,CC1(C)Cc2c(c(=S)nc(-c3ccccc3)n2CCO)CO1,-5.3e-05
8,COCCCNC(=O)CC1Oc2ccccc2NC1=O (stereo not given),-5.2e-05
9,CC1(C)CC(=O)CC(C)(C)N1OC(=O)c1ccccn1,2e-05
10,O=C1OC(N2CCN(c3ccccn3)CC2)c2ccccc21 (stereo not given),-3.6e-05
11,c1cncc(-c2nc3c4ccccc4nc(N4CCC(N5CCCCC5)CC4)n3n2)c1,-0.000334
12,C=Cn1c(N2CCOCC2)nc2c1c(=O)[nH]c(=O)n2C,-2.2e-05
13,CC(C)(C)C1=Nn2c(nnc2-c2n[nH]c3c2CCC3)SC1,-1.7e-07
14,CCCCc1nc2ccccc2n2cc3c(=O)n(C)c(=O)n(C)c3c12,-1.7e-05
15,O=C(NC1CCCCC1)N(Cc1ccc(F)cc1)Cc1nc2ccccc2c(=O)[nH]1,3.6e-06
16,Cc1ccc(S(=O)(=O)CC(=O)N2CCCCCC2)cc1,-5.2e-05
17,O=C(NCC1COc2ccccc2O1)c1ccc(NC(=O)c2ccco2)cc1 (stereo not given),-2.6e-05
18,CCOC(=O)N1CCN(Cc2nc3c(c(=O)[nH]c(=O)n3C)n2Cc2cc(C)ccc2C)CC1,-5.3e-05
19,CCOC(=O)N1CCC(N2C(=O)c3ccccc3C2Nc2cccnc2)CC1 (stereo not given),4.7e-06
20,O=c1/c(=C/c2ccco2)sc2nc(-c3ccccc3Br)nn12,-2.3e-05

row,SMILES,NADPH fluorescence slope
1,CCOc1cc(NC(=O)c2ccccn2)c(OCC)cc1NC(=O)CC(C)C,4.7e-06
2,CC1(C)CC(=O)C=C(NCCN2CCN(C(=O)Nc3ccccc3)CC2)C1,-4.4e-05
3,Cc1ccccc1CN1CCN(C(=O)c2cccc(F)c2)CC1,-1.4e-05
4,Cn1c(=O)[nH]c(=O)c2c1nc(N1CCCCCC1)n2CCCSc1nc2ccccc2o1,-4.5e-05
5,COc1cccc(C2CC(c3ccccc3)n3ncnc3N2)c1 (stereo not given),-2.8e-05
6,C=CCNC(=O)c1ccc(Cl)cc1Cl,-4.6e-05
7,COc1ccccc1NC(=O)NC1(C(=O)N2CCC(O)CC2)CCCCC1,1.9e-06
8,Nc1scc(-c2ccncc2)c1Cl,1.9e-05
9,CC1CCCN(S(=O)(=O)c2ccc(C(=O)Nc3nnc(-c4ccccc4Cl)o3)cc2)C1 (stereo not given),-2.3e-05
10,CCOc1ccccc1OCCn1nnc2ccccc21,-5.5e-05
11,COc1ccc(CCN2C(=O)CCC2(C)C(=O)NCc2cccnc2)cc1OC (stereo not given),2.6e-06
12,COC(=O)c1ccccc1S(=O)(=O)N(CCCO)Cc1cc2c(C)ccc(C)c2[nH]c1=O,6.1e-06
13,CCCCn1c(CN(C)Cc2ccccc2)nc2c1c(=O)n(C)c(=O)n2C,-6.4e-05
14,CCn1c(SCC(=O)c2ccc(Cl)cc2)nnc1-c1ccoc1C,-6.2e-05
15,Cn1c(=N)c(S(=O)(=O)c2ccccc2)cc2c(=O)n3ccccc3nc21,-9.2e-06
16,CN(CC(=O)N1CCCCC1)S(=O)(=O)c1cccc2cccnc12,-1e-05
17,O=C(NCc1ccc2c(c1)OCO2)C1CCC(CNc2c(N3CCCCC3)c(=O)c2=O)CC1 (stereo not given),-4.4e-05
18,Cn1c(=O)c2c(nc(NCC3CCCO3)n2C)n(C)c1=O (stereo not given),-1.6e-05
19,Cc1cc2ccccc2n1CCNC(=O)c1ccc(S(=O)(=O)N2CCOCC2)cc1,-1.9e-05
20,CNC(=O)NCCN1CCCC1=O,-3.4e-05
